Reference: PubChem BioAssay (NCATS)
Results filed as inconclusive are left out. Activity calls are given as the source filed them. Calls follow the shape of the dose curve; as a rule, active = well fitted curve in the direction sought with a large enough effect; inconclusive = small, poorly fitted or top-dose-only effect, or another doubt; inactive = no such curve, though single readings can be large; an effect the other way counts as inactive or inconclusive.

Legend:
[1] = qHTS of pediatric cancer cell lines to identify multiple opportunities for drug repurposing: Primary screen for Rh30 cells (AID 1347107); also: nearly all actives have a fitted effect of over 75% in size
How it was run: (§1)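 Viability after 48 h compound treatment at 37C, 500-1,000 cells/well, read as ATP luminescence with CellTiter-Glo. Primary screens used 11-point (MIPE, 0.78 nM-46 µM) or 8-point (NPC, 0.59 nM-46 µM) final concentrations; follow-up screens used 11-point dilutions.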

[2] = qHTS of pediatric cancer cell lines to identify multiple opportunities for drug repurposing: Primary screen for Rh41 cells (AID 1347108); also: nearly all actives have a fitted effect of over 70% in size
How it was run: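 500-1,000 cells/well; 5 h pre-incubation 37 °C/5% CO2; compound pinned; 48 h; CellTiter-Glo, 15 min RT; luminescence. MIPE 11-pt from 0.78 nM, NPC 8-pt from 0.59 nM final. Bortezomib 2.3 µM final as positive control.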

[3] = qHTS of pediatric cancer cell lines to identify multiple opportunities for drug repurposing: Confirmatory screen for A673 cells (AID 1347110); also: nearly all actives have a fitted effect of over 65% in size
How it was run: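 A673 cells at 500-1,000 cells/well were dosed 5 h after plating, in dilution series up to 46 uM final; primary runs used 8 or 11 points and confirmatory runs used 11 points. Viability was read by CellTiter-Glo luminescence after 48 h, against DMSO and 2.3 uM bortezomib controls.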

[4] = qHTS of pediatric cancer cell lines to identify multiple opportunities for drug repurposing: Confirmatory screen for SK-N-MC cells (AID 1347111);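 also: cells exposed to compound for 48 h before the readout; nearly all actives have a fitted effect of over 70% in size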
How it was run: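 SK-N-MC cells at 500-1,000 cells/well in growth media were pre-incubated 5 h, then exposed to compounds at 11-point dilutions for 48 h at 37 degrees C, 5% CO2. Viability was read as CellTiter-Glo luminescence.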

[5] = qHTS of pediatric cancer cell lines to identify multiple opportunities for drug repurposing: Confirmatory screen for SJ-GBM2 cells (AID 1347116); also: nearly all actives have a fitted effect of over 60% in size
How it was run: (§2)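 Viability measured as metabolically active cells via CellTiter-Glo luminescence following 48 hours of compound exposure, 11-point dilutions in confirmatory testing. 500-1,000 cells/well plated 5 hours before dosing; controls were DMSO and 2.3 µM bortezomib.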

[6] = qHTS of pediatric cancer cell lines to identify multiple opportunities for drug repurposing: Confirmatory screen for NB1643 cells (AID 1347109); also: nearly all actives have a fitted effect of over 45% in size
How it was run: as §1

[7] = qHTS of pediatric cancer cell lines to identify multiple opportunities for drug repurposing: Confirmatory screen for LAN-5 cells (AID 1347113); also: nearly all actives have a fitted effect of over 65% in size
How it was run: as §1

[8] = qHTS of pediatric cancer cell lines to identify multiple opportunities for drug repurposing: Confirmatory screen for BT-12 cells (AID 1347112); also: nearly all actives have a fitted effect of over 55% in size
How it was run: as §1

[9] = qHTS of pediatric cancer cell lines to identify multiple opportunities for drug repurposing: Confirmatory screen for NB-EBc1 cells (AID 1347115); also: nearly all actives have a fitted effect of over 45% in size
How it was run: as §1

[10] = qHTS of pediatric cancer cell lines to identify multiple opportunities for drug repurposing: Confirmatory screen for DAOY cells (AID 1347114); also: nearly all actives have a fitted effect of over 65% in size
How it was run: as §2
Potency is read from the fitted curve at half-maximal effect.

Row | Structure (SMILES) | Potency [1] | Potency [2] | Potency [3] | Potency [4] | Potency [5] | Potency [6] | Potency [7] | Potency [8] | Potency [9] | Potency [10]
1 | Nc1ccccc1NC(=O)c1ccc(CNc2nccc(-c3cccnc3)n2)cc1 | inactive | 1180 nM (active) | 2610 nM (active) | inactive | 1470 nM (active) | – | – | – | – | –
2 | CC(C)(O)c1cc2nc(-c3cnc(N)nc3)nc(N3CCOCC3)c2s1 | 5260 nM (active) | 372 nM (active) | 1850 nM (active) | 1170 nM (active) | – | 1470 nM (active) | 737 nM (active) | – | – | –
3 | CC(NCc1ccc2c(c1)nc(NC(=O)c1ccc(-c3cn[nH]c3)s1)n2CC(C)(C)O)C(C)(C)C (centres undefined) | 14800 nM (active) | – | 827 nM (active) | – | 1040 nM (active) | 293 nM (active) | – | 928 nM (active) | 827 nM (active) | –
4 | O=C(Nc1ncc(-c2cc(C(F)F)nn2-c2c(Cl)cccc2Cl)s1)C1CC1 | inactive | – | 293 nM (active) | 414 nM (active) | – | 1170 nM (active) | 4650 nM (active) | – | – | 329 nM (active)
5 | CN(C)Cc1c(C(=O)NCCOc2ccc(C(=O)NO)cc2)oc2ccccc12 | 4690 nM (active) | – | 1310 nM (active) | 585 nM (active) | 1470 nM (active) | 465 nM (active) | 928 nM (active) | 8270 nM (active) | – | 2610 nM (active)
6 | CCn1cc(-c2ccnc3[nH]c(-c4cccc(CN(C)C)c4)cc23)c(-c2ccc(NC(=O)N(C)C)cc2)n1 | 14800 nM (active) | 5900 nM (active) | 1850 nM (active) | 65.7 nM (active) | 928 nM (active) | 3690 nM (active) | 6570 nM (active) | – | – | –
7 | CN(C)CC(C)(C)CNc1nn2c(-c3ccccc3)nnc2cc1C1CCC1 | inactive | – | – | 20800 nM (active) | – | inactive | inactive | inactive | inactive | –
